We go through three compounds from PubChem BioAssay (EPA / NIEHS).

Structures are written as SMILES. Calls of active or inactive are those of the source. Rule for the calls: active = hit-call score of the fitted dose curve at least 0.9, where 1 is the maximum; inactive = score below 0.9.

Test [1] can be described thus: ATG_CRE_CIS: Attagene CIS-FACTORIAL HepG2 Assay for human cAMP Responsive Element (CRE) binding protein 3 (AID 2282926). As to conditions: HepG2 CRE cis-reporter, Attagene multiplexed mRNA; actives raise or lower the signal. A digest of the protocol:
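HepG2 cells transiently transfected with cis-element-driven multiple reporter transcription units; CRE reporter mRNA measured 24 h after dosing by RT-PCR, 6-FAM labelling, HpaI digestion and capillary electrophoresis. Bidirectional fit versus DMSO baseline.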

Test [2] deals with CCAAT/enhancer-binding protein beta (Homo sapiens) (UniProt P17676). The test can be described thus: ATG_C_EBP_CIS: Attagene CIS-FACTORIAL HepG2 Assay for human CCAAT/Enhancer Binding Protein (C/EBP) beta (AID 2282927). To be noted: HepG2 Attagene cis-factorial transcription factor reporter; actives raise or lower the signal. A digest of the protocol: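 RT-PCR/capillary electrophoresis fluorescence of reporter mRNA, 24 h post-dose, in HepG2 cells carrying transfected cis-promoter reporter units. Bidirectional curve fitting against DMSO baseline captures gain or loss of signal.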
Sequence of CCAAT/enhancer-binding protein beta (Homo sapiens) (P17676 whole entry, looked up): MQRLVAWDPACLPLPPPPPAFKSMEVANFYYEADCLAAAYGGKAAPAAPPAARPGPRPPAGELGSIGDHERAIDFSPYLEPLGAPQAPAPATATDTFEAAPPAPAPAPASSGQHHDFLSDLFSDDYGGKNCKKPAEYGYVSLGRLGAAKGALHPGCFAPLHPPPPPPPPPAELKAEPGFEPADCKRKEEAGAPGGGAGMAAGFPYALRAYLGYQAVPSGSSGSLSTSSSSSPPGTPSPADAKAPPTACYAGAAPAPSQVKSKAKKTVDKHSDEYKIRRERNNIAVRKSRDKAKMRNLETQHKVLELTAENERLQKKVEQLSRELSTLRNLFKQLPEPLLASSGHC

Test [3] can be described thus: ATG_CMV_CIS: Attagene CIS-FACTORIAL HepG2 Assay for human CMV (Internal Marker) (AID 2282928).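 Note: endpoint acts as a background internal control marker rather than a target.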 To be noted: HepG2 CMV promoter reporter, transcription factor profiling; actives raise or lower the signal. A digest of the protocol:
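Endogenous transcription factor activity read in HepG2 via transfected cis-promoter reporter units. After 24 h dosing, reporter mRNA measured by RT-PCR/capillary electrophoresis; gain or loss of signal fit relative to DMSO.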

Test [4] can be described thus: ATG_DR4_LXR_CIS: Attagene CIS-FACTORIAL HepG2 Assay for human Liver X Receptor (LXR), DR4 submotif (AID 2282929). To be noted: HepG2 Attagene DR4 cis-reporter, mRNA transcription; actives raise or lower the signal. A digest of the protocol: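 After transient transfection with multiplexed cis-promoter reporter units, HepG2 cells received test chemicals for 24 h. Reporter mRNA induction, detected by fluorescence after RT-PCR and capillary electrophoresis, was scored relative to DMSO.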

Test [5] is described as follows: ATG_AP_1_CIS: Attagene CIS-FACTORIAL HepG2 Assay for human Activator Protein 1 (AP-1) (AID 2282931). To be noted: HepG2 Attagene cis-factorial AP-1 reporter mRNA; actives raise or lower the signal. A digest of the protocol:
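After 24 h incubation with test chemical, RNA from transfected HepG2 cells was reverse-transcribed, amplified, fluorescently labelled and digested before capillary electrophoresis. Reporters were driven by cis-regulatory promoters; activity fitted bidirectionally versus DMSO.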

The nature of test [6]: ATG_BRE_CIS: Attagene CIS-FACTORIAL HepG2 Assay for human Bone Morphogenetic Protein (BMP) Response Element (BRE) (AID 2282933). To be noted: HepG2 BMP response element reporter, Attagene transcription factor profiling; actives raise or lower the signal. A digest of the protocol: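 Gain- or loss-of-signal was derived by bidirectional fitting against DMSO controls. The signal came from reporter mRNA, measured by RT-PCR and capillary electrophoresis, in HepG2 cells transiently carrying multiple reporter units and dosed for 24 h.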

Test [7] can be described thus: ATG_E_Box_CIS: Attagene CIS-FACTORIAL HepG2 Assay for human Enhancer Box (E-box) (AID 2282936). To be noted: HepG2 E-box cis-reporter transcription, actives raise or lower the signal. A digest of the protocol: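 HepG2 cells transiently transfected with multiplexed cis-element reporter units sensing endogenous transcription factor activity; 24 h compound exposure. Reporter mRNA measured by RT-PCR, 6-FAM primer extension, HpaI digestion and capillary electrophoresis; bidirectional fit versus DMSO.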

A short description of test [8]: ATG_M_19_CIS: Attagene CIS-FACTORIAL HepG2 Assay for M19 Transcription Factor (Internal Marker) (AID 2282939). To be noted: HepG2 Attagene CIS-FACTORIAL M19 internal marker reporter; actives raise or lower the signal. The essentials:
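Following a 24 h exposure, RNA from transfected HepG2 cells was reverse-transcribed, PCR-amplified with reporter-specific primers, end-labelled with 6-FAM and HpaI-digested before capillary separation. Values represent gain or loss versus DMSO.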

A short description of test [9]: ATG_GATA_CIS: Attagene CIS-FACTORIAL HepG2 Assay for human GATA Binding Protein (AID 2282944). To be noted: HepG2 GATA cis-element reporter, Attagene multiplex mRNA; actives raise or lower the signal. The essentials: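 DMSO serves as negative control and baseline for bidirectional fitting of reporter mRNA changes. HepG2 cells bearing transiently transfected cis-promoter reporters were exposed 24 h; transcripts detected via RT-PCR and capillary electrophoresis.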

Test [10] is described as follows: ATG_ISRE_CIS: Attagene CIS-FACTORIAL HepG2 Assay for human Interferon Regulatory Factor 1 (IRF1) binding to an Interferon-Stimulated Response Element (ISRE) (AID 2282948). As to conditions: HepG2 ISRE cis-reporter (Attagene), mRNA transcription readout; actives raise or lower the signal. The essentials:
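Transfected HepG2 (multiple reporter transcription units, cis elements) dosed 24 h. RNA → oligo(dT) RT → PCR → 6-FAM primer extension → HpaI → CE. DMSO = negative control/baseline.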

Test [11] can be described thus: ATG_M_32_CIS: Attagene CIS-FACTORIAL HepG2 Assay for M32 Transcription Factor (Internal Marker) (AID 2282949).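 Note: background control marker of the multiplexed CIS panel rather than a real target.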 As to conditions: HepG2 Attagene cis-factorial M32 reporter, mRNA; actives raise or lower the signal. A digest of the protocol: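 Internal background marker read-out: RT-PCR/capillary electrophoresis fluorescence of reporter transcripts from transiently transfected HepG2 cells after 24 h chemical exposure. Activity fitted bidirectionally relative to DMSO negative control.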

Test [12] can be described thus: ATG_M_06_CIS: Attagene CIS-FACTORIAL HepG2 Assay for M06 Transcription Factor (Internal Marker) (AID 2282950). To be noted: HepG2 Attagene CIS-FACTORIAL M06 internal marker reporter; actives raise or lower the signal. A digest of the protocol:
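Fluorescence-labelled RT-PCR products from cis-promoter reporter units, cut with HpaI and resolved by capillary electrophoresis, give the signal. Cells are human HepG2, dosed for 24 h. Serves as background control, fitted relative to DMSO.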

Test [13] in a line: ATG_MRE_CIS: Attagene CIS-FACTORIAL HepG2 Assay for human Metal Responsive Element (MRE) (AID 2282954). As to conditions: HepG2 MRE cis-reporter transcription, Attagene multiplex; actives raise or lower the signal. A digest of the protocol:
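HepG2 cells transiently transfected with multiple cis-element reporter units measure endogenous MTF1-driven transcription. After 24 h compound exposure, reporter mRNA is quantified by RT-PCR with 6-FAM labelling, HpaI digestion and capillary electrophoresis; bidirectional fits versus DMSO.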

For test [14], the target named is Paired box protein Pax-6 (Homo sapiens) (UniProt P26367). The test can be described thus: ATG_Pax6_CIS: Attagene CIS-FACTORIAL HepG2 Assay for human Paired Box 6 (PAX6) (AID 2282956). To be noted: HepG2 CIS-FACTORIAL PAX6 reporter transcription, RNA readout; actives raise or lower the signal. The essentials:
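Transient MRTU transfection of HepG2 → compound exposure 24 h → TriZol RNA, oligo(dT) RT → PCR, 6-FAM primer extension, HpaI cut → capillary electrophoresis; activity fitted both directions against DMSO.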

Test [15] can be described thus: ATG_PXRE_CIS: Attagene CIS-FACTORIAL HepG2 Assay for human Pregnane X Receptor Element (PXRE) (AID 2282957). As to conditions: HepG2 Attagene CIS-FACTORIAL PXRE reporter, mRNA; actives raise or lower the signal. A digest of the protocol: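 HepG2 cells transiently transfected with cis-element-driven multiplexed reporter units; after 24 h chemical exposure, reporter mRNA measured by RT-PCR, 6-FAM labelling, HpaI digestion and capillary electrophoresis. Bidirectional fitting relative to DMSO.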

The nature of test [16]: ATG_Sox_CIS: Attagene CIS-FACTORIAL HepG2 Assay for human SRY-box transcription factor (SOX) (AID 2282960). As to conditions: HepG2 Attagene cis-factorial SOX reporter, mRNA; actives raise or lower the signal. A digest of the protocol:
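Using transiently transfected HepG2 cells, reporter transcription driven by cis elements was assessed 24 h after dosing. Signal was fluorescence of capillary-separated RT-PCR products, with DMSO defining baseline activity.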

Test [17] deals with Transcription factor Sp1 (Homo sapiens) (UniProt P08047). The test can be described thus: ATG_Sp1_CIS: Attagene CIS-FACTORIAL HepG2 Assay for human Specificity Protein 1 (Sp1) (AID 2282961). To be noted: HepG2 Sp1 cis-reporter transcription, actives raise or lower the signal. A digest of the protocol:
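After transient transfection of HepG2 cells with cis-promoter reporter units and 24 h chemical treatment, reporter transcripts were quantified by RT-PCR and capillary electrophoresis fluorescence. Gain- and loss-of-signal fitted against DMSO.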

Test [18] can be described thus: ATG_TA_CIS: Attagene CIS-FACTORIAL HepG2 Assay for human TA Basal Promoter (AID 2282964). As to conditions: HepG2 Attagene CIS-factorial TA basal promoter reporter; actives raise or lower the signal. The essentials:
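Multiplexed mRNA reporter assay, HepG2, 24 h. Reporter cDNA amplified, 6-FAM primer-extended, HpaI-cut, CE-sized; DMSO = negative control and baseline.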

Test [19] can be described thus: ATG_TCF_b_cat_CIS: Attagene CIS-FACTORIAL HepG2 Assay for human T-Cell-Factor with beta-catenin (TCF/b-cat) (AID 2282965). As to conditions: HepG2 TCF/beta-catenin cis-reporter transcription, actives raise or lower the signal. The essentials:
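HepG2 cells transiently transfected with multiple cis-promoter-regulated reporter transcription units, so endogenous transcription factor activity is measured. Reporter mRNA read 24 hours after dosing by RT-PCR, fluorescent labelling and capillary electrophoresis; bidirectional fitting against DMSO.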

Test [20] in a line: ATG_TAL_CIS: Attagene CIS-FACTORIAL HepG2 Assay for human TAL Basal Promoter (AID 2282966).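 Note: background control endpoint measuring basal TAL promoter reporter mRNA not a specific factor.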 To be noted: HepG2 Attagene cis-factorial TAL promoter reporter; actives raise or lower the signal. A digest of the protocol:
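HepG2 cells transiently transfected with multiplexed cis-promoter reporter units, dosed 24 h. Reporter mRNA quantified by RT-PCR, 6-FAM labelling, HpaI digestion and capillary electrophoresis; TAL basal promoter serves as background control, fitted bidirectionally versus DMSO.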

By AC50 is commonly meant the concentration at which the activity in the assay is half-maximal.

Sequence of Transcription factor Sp1 (Homo sapiens) (P08047 whole entry, looked up): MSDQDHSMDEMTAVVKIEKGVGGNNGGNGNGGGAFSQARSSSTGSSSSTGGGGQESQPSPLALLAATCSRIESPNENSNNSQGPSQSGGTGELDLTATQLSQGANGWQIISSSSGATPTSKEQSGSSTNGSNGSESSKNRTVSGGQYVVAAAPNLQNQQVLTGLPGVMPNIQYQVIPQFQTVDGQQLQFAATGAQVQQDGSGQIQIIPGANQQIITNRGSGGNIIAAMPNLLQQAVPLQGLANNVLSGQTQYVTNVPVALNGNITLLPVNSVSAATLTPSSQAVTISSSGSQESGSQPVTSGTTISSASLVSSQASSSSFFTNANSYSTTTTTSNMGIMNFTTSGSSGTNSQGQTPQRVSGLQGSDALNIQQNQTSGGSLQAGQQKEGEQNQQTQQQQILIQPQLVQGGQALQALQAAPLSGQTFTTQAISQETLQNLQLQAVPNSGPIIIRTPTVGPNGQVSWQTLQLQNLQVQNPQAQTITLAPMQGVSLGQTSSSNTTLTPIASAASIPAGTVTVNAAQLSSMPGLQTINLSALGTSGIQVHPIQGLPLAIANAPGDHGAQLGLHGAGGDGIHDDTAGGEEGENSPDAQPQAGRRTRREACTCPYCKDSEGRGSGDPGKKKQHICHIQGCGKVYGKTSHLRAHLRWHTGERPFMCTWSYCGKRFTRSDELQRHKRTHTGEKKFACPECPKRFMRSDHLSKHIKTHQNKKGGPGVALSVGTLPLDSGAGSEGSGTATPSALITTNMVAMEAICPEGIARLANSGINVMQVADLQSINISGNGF
Sequence of Paired box protein Pax-6 (Homo sapiens) (P26367 whole entry, looked up): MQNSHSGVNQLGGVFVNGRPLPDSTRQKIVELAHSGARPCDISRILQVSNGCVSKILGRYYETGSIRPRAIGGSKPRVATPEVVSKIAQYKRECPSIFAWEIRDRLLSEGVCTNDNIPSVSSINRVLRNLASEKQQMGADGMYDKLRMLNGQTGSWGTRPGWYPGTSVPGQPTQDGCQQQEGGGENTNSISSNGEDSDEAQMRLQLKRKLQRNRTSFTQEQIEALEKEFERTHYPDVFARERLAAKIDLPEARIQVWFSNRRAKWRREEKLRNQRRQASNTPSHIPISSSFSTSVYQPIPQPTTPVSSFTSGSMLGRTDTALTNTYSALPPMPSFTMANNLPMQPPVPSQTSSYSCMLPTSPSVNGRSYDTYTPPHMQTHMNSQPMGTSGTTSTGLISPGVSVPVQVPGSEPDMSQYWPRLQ

As to `COC(=O)[C@]1(C)CCC[C@@]2(C)[C@H]1CC=C1C=C(C(C)C)CC[C@@H]12`, the result in test [1], in test [2], in [4], in test [7], in test [8] and in test [10] was inactive. The call in [11], in [12], in [14], in [16], in [17] and in test [18] was inactive. Moreover, the call in [19] was inactive. Besides, the AC50 is 100 µM (active) in test [3]; 62.4 µM (active) in test [5]; 100 µM (active) in [6]; 173 µM (active) in test [9]; 66.1 µM (active) in [13]; 3.48 µM (active) in test [15]. Also, the AC50 in [20] is 52.4 µM (active).

As to `COCCCN`, the result in test [1], in test [2], in test [3], in test [4], in test [5] and in test [6] was inactive. Moreover, the result in [7], in test [8], in [9], in [10], in test [11] and in test [12] was inactive. Besides, the compound was called inactive in test [13], in test [14], in test [15], in test [16], in test [17] and in test [18]. The compound was classed as inactive in test [19] and in test [20].

With `CN(C)N=Nc1ccccc1`, the outcome in test [1], in test [2], in test [3], in test [4], in test [5] and in [6] was inactive. Further, the result in test [7], in test [8], in test [9], in test [10], in test [11] and in test [12] was inactive. The call in test [13], in test [14], in test [16], in test [17], in [18] and in test [19] was inactive. In [20], the compound was called inactive. In addition, the AC50 in test [15] is 48.3 µM (active).
